Target: T1, ETS1 (UniProt P14921)
T1 sequence: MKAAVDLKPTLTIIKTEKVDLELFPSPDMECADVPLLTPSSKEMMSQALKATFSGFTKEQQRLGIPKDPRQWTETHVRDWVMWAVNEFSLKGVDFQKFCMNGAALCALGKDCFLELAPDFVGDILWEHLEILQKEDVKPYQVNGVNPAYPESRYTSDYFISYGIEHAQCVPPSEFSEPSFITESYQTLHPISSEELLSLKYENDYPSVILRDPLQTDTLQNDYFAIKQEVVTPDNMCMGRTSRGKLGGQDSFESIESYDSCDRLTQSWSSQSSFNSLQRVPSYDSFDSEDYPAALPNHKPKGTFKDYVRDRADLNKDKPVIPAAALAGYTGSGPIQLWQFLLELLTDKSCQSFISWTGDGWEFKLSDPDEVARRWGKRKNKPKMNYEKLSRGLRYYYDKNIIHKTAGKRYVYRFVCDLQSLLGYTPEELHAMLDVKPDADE
Assay: TF binding intensity (PBM fluorescence), negative control probe (arbitrary fluorescence units); higher = stronger binding
Procedure: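 gcPBM negative-control 36-bp genomic probes lacking TF binding sites. Each was incubated with recombinant human ETS1 or RUNX1 alone and detected by antibody fluorescence. Values are medians over replicate spots (4 spots for the ETS1-RUNX1 arrays, 3 for the ETS1-ETS1 array). The probes sit in constant array flanks that are not printed.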

Row | Sequence | TF binding intensity
1 | GCCCTGAGACTTGCCTTGCAATGCCATGTTTGTGTA (protein concentration 10 nM) | 125
2 | CGGACTGGGAGTTTGACCGCGTTGACGACGGCTCGC (protein concentration 1 nM) | 446
3 | GCTATTTTCTCTGCTTGAACATACCGTGTACACACA (protein concentration 10 nM) | 178
4 | CAGTGCAGCTGTTTGCCATGTGGGCCCACACCACTG (protein concentration 10 nM) | 126
5 | ACTCATTAGCAGTGAGCCACAAAGACTCTCTGGAAG (protein concentration 1 nM) | 359
6 | TGGAAAATAATATTTCAAGACCATAATATGGCTGCT (protein concentration 10 nM) | 100

Source: the supplement of paper PMC10681739
